# Assay outcomes (PubChem BioAssay)
# MBD2 DNA inh: blocks human MBD2 binding to methylated DNA; 0.31% of 370,000 active; inhibition, % at 4.4 µM; AID 686964; Q9UBB5; TR-FRET, MBD2 binding to methylated oligonucleotide; in the data active means inhibition above about 13%
# LEDGF integ inh: blocks HIV-1 LEDGF/p75-dependent DNA integration; inhibition, % at 3.7 µM; TR-FRET IN-LEDGF/p75 DNA integration, Eu/Cy5; 0.64% of 370,000 active;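 active means inhibition above the screen-wide mean plus 3 SD, cut at about 13% in these data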;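 further: signal is the Cy5 over europium emission ratio at 671 and 618 nm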
# PLCb3 inh: inhibitors of human phospholipase C beta3; inhibition, % at 12.2 µM; Purified PLC-beta3, fluorogenic substrate, fluorescence; 0.18% of 370,000 active; Q01970; in the data active means inhibition above about 11%
# PLC-gamma1 inh: inhibitors of human phospholipase C gamma1. P19174. purified PLC-gamma1, fluorogenic substrate, fluorescence. inhibition, % at 12.2 µM. 0.84% of 370,000 active; in the data active means inhibition above about 9.5%
# UHRF1 binding: human UHRF1 methylated DNA binding inhibitors; UHRF1 binding to methylated oligo, TR-FRET; inhibition, % at 4.4 µM; 0.75% of 370,000 active; AID 687016; in the data active means inhibition above about 21%;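 further: UHRF1 SRA domain binding a hemimethylated CpG hairpin DNA probe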
# Target sequence (Q96T88 whole entry, looked up, the tested form may be a part): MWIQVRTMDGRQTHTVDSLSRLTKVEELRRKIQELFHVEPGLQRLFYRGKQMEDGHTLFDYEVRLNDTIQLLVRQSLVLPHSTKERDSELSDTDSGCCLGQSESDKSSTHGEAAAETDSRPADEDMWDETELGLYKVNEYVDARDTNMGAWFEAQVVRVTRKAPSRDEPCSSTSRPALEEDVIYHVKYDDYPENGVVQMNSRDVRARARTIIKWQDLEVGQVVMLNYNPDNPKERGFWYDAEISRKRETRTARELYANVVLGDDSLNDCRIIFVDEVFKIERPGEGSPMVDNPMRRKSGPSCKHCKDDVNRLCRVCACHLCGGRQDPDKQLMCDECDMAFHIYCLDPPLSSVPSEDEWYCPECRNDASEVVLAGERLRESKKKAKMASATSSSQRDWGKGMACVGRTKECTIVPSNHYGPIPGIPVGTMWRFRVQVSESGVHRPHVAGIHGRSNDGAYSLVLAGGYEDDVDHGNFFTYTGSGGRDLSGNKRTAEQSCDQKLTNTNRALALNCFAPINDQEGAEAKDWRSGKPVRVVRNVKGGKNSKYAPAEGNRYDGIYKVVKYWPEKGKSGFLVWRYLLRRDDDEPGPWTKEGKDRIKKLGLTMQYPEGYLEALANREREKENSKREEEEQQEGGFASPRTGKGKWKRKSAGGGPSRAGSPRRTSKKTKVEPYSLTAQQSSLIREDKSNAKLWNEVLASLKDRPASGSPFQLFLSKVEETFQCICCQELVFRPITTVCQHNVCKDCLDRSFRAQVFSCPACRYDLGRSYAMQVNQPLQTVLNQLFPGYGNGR
# IN multimer up: activates HIV-1 integrase multimerization in LEDGF counter-screen. 17% of 2,000 active. shares compounds with LEDGF integ inh. activation, % at 7.7 µM. TR-FRET HIV-1 integrase multimerization, biochemical. AID 1053131; in the data active means activation above about 8.9%
# TR-FRET interf: counter-screen for LEDGF/p75 integration inhibitors: TR-FRET optical interference | shares compounds with LEDGF integ inh | TR-FRET optical interference counterscreen, HIV-1 IN multimerization | inhibition, % at 7.7 µM | 2,000 tested, under 10 active;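 active means inhibition above the mean over all tested compounds plus 3 SD, which no compound reached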
# IN-LEDGF confirm: LEDGF/p75-dependent HIV-1 integration inhibition, confirmation. shares compounds with LEDGF integ inh. 36% of 2,000 active. TR-FRET LEDGF/p75-dependent HIV-1 integration, biochemical. inhibition, % at 3.7 µM; in the data active means inhibition above about 14%
# Numbers stand for hits; n = inactive; x = not tested or not shown. Most compounds without a hit are left out; they make up all but 2.3% or so of the library.
SMILES,MBD2 DNA inh,LEDGF integ inh,PLCb3 inh,PLC-gamma1 inh,UHRF1 binding,IN multimer up,TR-FRET interf,IN-LEDGF confirm
Cn1c(=O)c2ccccc2n(Cc2cccc(F)c2)c1=O,n,21,n,n,n,n,n,n
CCCCN(CC)C(=O)CSc1nc2ccccc2c(=O)n1CC1COc2ccccc2O1 (centres undefined),n,n,n,n,n,x,x,x
O=Cc1ccc(/C=C2\c3ccccc3C(=O)N2c2ccccc2)o1,n,38,n,n,n,n,n,20
Cc1ccc(C)c(N2CCN(C(=O)c3ccc4nc(-c5ccco5)c(-c5ccco5)nc4c3)CC2)c1,n,40.4,n,n,n,n,n,21.6
CC1OC(Oc2c(-c3cc(O)c(O)c(O)c3)oc3cc(O)cc(O)c3c2=O)C(O)C(O)C1O (centres undefined),n,38.6,n,n,n,41.1,n,52.7
COc1ccccc1CN(Cc1cccnc1)S(=O)(=O)c1ccc(-n2cnnn2)c(OC)c1,n,n,n,n,n,x,x,x
CCOC(=O)c1c(N)n(CCOC(=O)c2cccs2)c2nc3ccccc3nc12,n,33,n,n,n,n,n,n
COc1ccc(C2SCC(=O)N2c2ccc(F)cc2)cc1 (centres undefined),n,n,n,n,n,x,x,x
CC(C)C[C@H]1COc2cc(Br)ccc2S(=O)(=O)N1Cc1cn(CCC2OCCCO2)nn1,n,n,n,n,n,x,x,x
CCCC/C=C1/[C@H](c2ccc(Cl)cc2)N(Cc2ccc3c(c2)OCO3)C2=N[C@H](c3ccccc3)CC(=O)N21,n,n,n,n,n,x,x,x
CC(=O)OC12CCCN(C1)/C(=C/c1ccc(Cl)cc1)C2 (centres undefined),n,n,n,n,n,x,x,x
S=C(NCc1ccccc1)NCc1cccc(CNC(=S)NCc2ccccc2)c1,n,44,n,n,n,n,n,n
CCC(CO)Oc1cc(NC(=O)c2ccc(N)cc2)c2ncn(C(C)C)c2c1 (centres undefined),n,13.9,n,n,n,n,n,24.8
CCC[C@H]1[C@@H](NC(=O)c2cccnc2)CC[C@@]23CCCN2C(=O)CCC[C@@H]13,n,n,n,n,n,x,x,x
CN(C)[C@@H]1CCN(c2cccc3c2S(=O)(=O)N2CC[C@@H](C2)O3)C1,n,n,n,n,n,x,x,x
C=CCn1c(SCc2c(Cl)cccc2Cl)nnc1-c1cccc(C)c1,n,n,n,n,n,x,x,x
Cc1ccccc1NC(=O)OCCCN1C(=O)CCC12CCC(C)CC2 (centres undefined),n,n,n,n,n,x,x,x
COc1ccc(S[C@]2(C(=O)N3CCN(C(C)=O)CC3)CC(=O)N(C(=O)Nc3ccc(C)c(Cl)c3)[C@@H]2c2ccc(OC)cc2)cc1,n,n,n,n,n,x,x,x
O=C1C=C(O)CC(c2ccco2)C1 (centres undefined),n,38,n,n,36,n,n,21
CCN(CC)c1ccc(N=C2C=CC(=O)C=C2NC(C)=O)cc1,n,73,n,n,n,36,n,35
COC(=O)C1CN(Cc2cn(CCOC(C)=O)nn2)CCS(=O)(=O)N1Cc1ccccc1 (centres undefined),n,n,n,n,n,x,x,x
COc1ccc(-n2nc(C(=O)O)cc2-c2ccccc2)cc1,n,29,n,n,n,n,n,n
Cc1ccc(N(C)c2nc(N)nc(N)c2N=O)cc1,n,14,n,n,n,n,n,17
CC(=O)Oc1ccc(/C=C2/C(=O)N(c3ccccc3)N=C2C)cc1,23.6,50.8,n,30.8,n,n,n,n
COc1ccc(CN(CCN2CCOCC2)C(=O)c2cc(F)ccc2C)cc1OC,n,n,n,n,n,x,x,x
SMILES,MBD2 DNA inh,LEDGF integ inh,PLCb3 inh,PLC-gamma1 inh,UHRF1 binding,IN multimer up,TR-FRET interf,IN-LEDGF confirm
CCCCC[C@@H](C)N1C[C@H](COCc2ccccc2)Oc2cc(N3CC[C@H](N(C)C)C3)ccc2S1(=O)=O,n,15.9,n,n,n,n,n,n
Clc1ccc2oc(-c3ccccc3)nc2c1,n,19,n,n,n,n,n,n
S=c1[nH]nc(COc2ccccc2)n1Cc1ccccc1,n,n,n,n,n,x,x,x
Cc1ccccc1C(=O)N(Cc1ccccn1)CC1CCCO1 (centres undefined),n,n,n,n,n,x,x,x
CC(=O)N1[C@@H](CO)[C@@H](c2ccc(-c3cccc(F)c3)cc2)[C@@H]1CNCC1CCC1,n,n,n,n,n,x,x,x
CCN(CC)c1cc(Oc2ccccc2)ncn1,n,47,n,n,n,n,n,n
O=c1cc(-c2ccc(O)c(O)c2)oc2cc(O)cc(O)c12,n,42.0,n,n,n,15.4,n,88.0
COc1ccc(-n2nc3cc(C)c(N)cc3n2)cc1Cl,n,15,n,n,n,n,n,n
COCCN1C(=O)CN(S(C)(=O)=O)CC1(C)C(=O)NCc1ccccc1 (centres undefined),n,14.3,n,n,n,n,n,n
CCOC(=O)N1Cc2cc3ccccc3nc2C1,n,n,n,n,n,x,x,x
COC(=O)[C@]12C[C@H](CC(=O)NCCc3ccccc3OC)C(=O)N(Cc3cccc4ccccc34)C1=C[C@H](C1CCCC1)O[C@@H]2C,n,n,n,n,n,x,x,x
Oc1ccc(Br)cc1-c1cc(-c2ccccc2Cl)[nH]n1,n,25,n,n,n,n,n,n
C[C@@H]1CN([C@H](C)CO)C(=O)CCCn2nncc2CO[C@H]1CN(C)S(=O)(=O)c1ccc(Oc2ccccc2)nc1,n,n,n,n,n,x,x,x
O=C(Nc1ccc(Cl)cc1Cl)O[C@@H]1CC[C@@]23CCCN2C(=O)CCC[C@H]3C1,n,n,n,n,n,x,x,x
O=C(CN1C2CCCC1CC(NC(=O)c1ccccc1)C2)Nc1ccccc1 (centres undefined),n,n,n,n,n,x,x,x
COc1c(-c2ccc(O)cc2)oc2cc(O)cc(O)c2c1=O,n,15.4,n,n,28.3,n,n,44.8
O=C(NC1=C(NC2CCS(=O)(=O)C2)C(=O)c2ccccc2C1=O)c1ccccc1 (centres undefined),n,24.8,n,n,n,n,n,41.5
CNC[C@H](O)c1ccc(O)c(O)c1,n,18,n,n,n,n,n,n
Cc1cc(C)cc(NC(=O)N2CCC(c3nc4ccc(Cl)cc4[nH]3)CC2)c1,n,n,n,n,n,x,x,x
CCOC(=O)[C@]12CCCC=C1N(Cc1ccc(OC)cc1)C(=O)[C@@H]2CC(=O)NCc1cccc(C(F)(F)F)c1,n,n,n,n,n,x,x,x
Cc1c(NC(=O)c2ccc3c(c2)OCO3)cccc1-c1nc2ccccc2o1,n,n,n,n,n,x,x,x
Cc1cc(-c2csc(NC(=O)C3=COCCO3)n2)c(C)n1C,n,43.0,n,n,n,n,n,46.6
C[C@H]1/C=C/CC(=O)N[C@@H](c2ccc3ccccc3c2)[C@@H](C)/C=C/CC(=O)N[C@H]1c1ccc2ccccc2c1,n,n,n,n,n,x,x,x
CC(C)(C)c1ccc(-c2nnc(SCC(=O)Nc3ccc4cn[nH]c4c3)n2-c2ccc(Cl)cc2)cc1,n,n,n,n,n,x,x,x
